Assay results as given in PubChem BioAssay AID624255 (Broad Institute, 2012).
Hit rate of the full screen: of about 77,000 compounds, about 4,600 (6%) were called active. Another 1% or so got no clear call; they are omitted.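 The calls were made as follows: active = mean inhibition above about 93%, with at least 55% of replicates each passing it (limit read from the data, passing the limit was not always enough); inconclusive = only one of those two conditions holds; inactive = neither condition holds.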 Only a selection was taken, and actives are over-represented in it overall.

Test: T. cruzi intracellular proliferation inhibitors, primary screen, cell-based, beta-gal Tulahuen parasites, NIH3T3 host, luminescence (AID 624255)
Conditions: T. cruzi beta-gal in NIH3T3, GalScreen luminescence, 90 h; at 8.34 µM; stronger effect = higher value
In the case of `C[C@@H](O)C#Cc1ccc([C@H]2[C@H]3CN(C(=O)c4ccc5c(c4)OCO5)CCCCN3[C@H]2CO)cc1`, the inhibition is reported as 26% (inactive). With `Cc1ccc(-c2ccc([C@H]3[C@H](CO)N4CCCCN(Cc5cncnc5)C[C@@H]34)cc2)cc1` the inhibition was 96% (active). For `C[C@@H]1CCCCO[C@H](CN(C)C(=O)Nc2cccc3ccccc23)[C@@H](C)CN([C@H](C)CO)C(=O)c2cc(NS(=O)(=O)c3cccs3)ccc2O1`, the inhibition was 87.5% (inactive). In the case of `Cc1cc(C(=O)Nc2ccc3c(c2)C(=O)N(C)[C@@H]2CC[C@H](CC(=O)NC4CCCC4)O[C@@H]2CO3)no1`, the inhibition is reported as -62.2% (inactive). In the case of `C[C@H](NC(=O)C[C@H]1CC[C@H]2[C@@H](COC[C@H](O)CN2C(=O)Nc2cc(Cl)cc(Cl)c2)O1)c1ccccc1`, the inhibition is reported as 20.2% (inactive). With `O=C(c1ccncc1)N1CCCCN2[C@H](CO)[C@@H](c3ccc(C#Cc4ccccn4)cc3)[C@H]2C1` the inhibition was 91.2% (inactive). In the case of `O=C(C[C@H]1C=C[C@H](NC(=O)C2CCOCC2)[C@@H](CO)O1)NCC1CC1`, the inhibition is reported as -20.7% (inactive). For `CO[C@H]1CN(C)C(=O)c2ccc(NC(=O)C3CC3)cc2OC[C@H](C)N(CCc2ccccc2)C[C@H]1C`, the inhibition was 36.1% (inactive). In the case of `CN(C)CC(=O)N1CCCCN2[C@@H](CO)[C@H](c3ccc(-c4cccnc4)cc3)[C@@H]2C1`, the inhibition is reported as 73.9% (inactive). For `COc1ccc(S(=O)(=O)Nc2ccc3c(c2)C(=O)N([C@@H](C)CO)C[C@H](C)[C@H](CN(C)Cc2ccc(C(F)(F)F)cc2)OCCCC[C@@H](C)O3)cc1`, the inhibition was 63.1% (inactive). With `CC(C)C#Cc1ccc([C@@H]2[C@@H](C#N)N(C(=O)C3CC3)[C@@H]2CO)cc1` the inhibition was 68.6% (inactive). In the case of `COc1ccc(S(=O)(=O)N(C)C[C@H]2Oc3ccc(NC(=O)Nc4ccccc4)cc3CC(=O)N([C@H](C)CO)C[C@@H]2C)cc1`, the inhibition is reported as -16.8% (inactive). For `CO[C@H]1CN(C)C(=O)c2cc(NC(=O)C3CCCCC3)ccc2OC[C@H](C)N(C(=O)c2ccccc2)C[C@H]1C`, the inhibition was 7.09% (inactive). For `COc1cccc(-c2ccc([C@H]3[C@H](CO)N4CCCCN(S(=O)(=O)c5cccs5)C[C@@H]34)cc2)c1`, the inhibition was 91.7% (inactive). With `O=C(C[C@@H]1CC[C@H](NC(=O)Cc2ccccn2)[C@H](CO)O1)NCCc1ccncc1` the inhibition was -62.5% (inactive). For `CC(=O)N(C)C[C@H]1Oc2cc(C#CCN(C)C)ccc2S(=O)(=O)N([C@H](C)CO)C[C@H]1C`, the inhibition was 56.9% (inactive). For `CCCN(C)C[C@@H]1Oc2cc(C#CC3CCCCC3)ccc2S(=O)(=O)N([C@@H](C)CO)C[C@@H]1C`, the inhibition was 42.1% (inactive). For `CCCNC(=O)Nc1ccc2c(c1)OC[C@@H](C)N(C(=O)c1ccccc1F)C[C@H](C)[C@@H](OC)CN(C)C2=O`, the inhibition was 52.3% (inactive). In the case of `COc1cccc(S(=O)(=O)N[C@@H]2CC[C@H](CCNC(=O)Cc3ccncc3)O[C@@H]2CO)c1`, the inhibition is reported as -52.5% (inactive). For `CC(C)NC(=O)Nc1ccc2c(c1)C(=O)N([C@H](C)CO)C[C@@H](C)[C@@H](CN(C)S(=O)(=O)c1ccc(Cl)cc1)OCCCC[C@H](C)O2`, the inhibition was 55% (inactive). For `CCC(=O)Nc1ccc2c(c1)C(=O)N(C)[C@@H]1CC[C@H](CC(=O)NCCc3ccncc3)O[C@@H]1CO2`, the inhibition was 64.6% (inactive). In the case of `O=C(C[C@H]1CC[C@@H]2[C@H](COC[C@H](O)CN2S(=O)(=O)c2ccc(F)cc2)O1)NCCN1CCCCC1`, the inhibition is reported as 7.58% (inactive). With `C[C@H]1CN([C@@H](C)CO)S(=O)(=O)c2ccc(-c3cncnc3)cc2O[C@H]1CN(C)Cc1ccncc1` the inhibition was 25.1% (inactive). In the case of `O=C([C@H]1N[C@H]2c3ccc(-c4ccccc4)c(=O)n3C[C@H]2[C@@H]1CO)N1CCOCC1`, the inhibition is reported as -8.75% (inactive). In the case of `COc1ccccc1S(=O)(=O)Nc1ccc2c(c1)C(=O)N(C)C[C@H](OC)[C@H](C)CN[C@H](C)CO2`, the inhibition is reported as 9.95% (inactive). For `Cc1cccc(-c2ccc([C@@H]3[C@H](CO)N4CCCCN(C(=O)c5ccc6c(c5)OCO6)C[C@@H]34)cc2)c1`, the inhibition was 98.3% (active). For `C[C@@H]1CCCCO[C@@H](CN(C)Cc2ccc(C(F)(F)F)cc2)[C@@H](C)CN([C@H](C)CO)C(=O)c2cc(NC(=O)Nc3ccccc3)ccc2O1`, the inhibition was 110% (active). For `CC(=O)N(C)C[C@H]1Oc2cc(-c3ccc(C)cc3)ccc2S(=O)(=O)N([C@@H](C)CO)C[C@@H]1C`, the inhibition was 98.5% (inactive). For `CN(C)CC#Cc1ccc([C@H]2[C@H](CO)N3CCCCN(CC4CC4)C[C@@H]23)cc1`, the inhibition was -75.2% (inactive). With `N#C[C@@H]1[C@@H](c2ccc(C#Cc3cccc(F)c3)cc2)[C@H](CO)N1C(=O)C1CCOCC1` the inhibition was 83.9% (inactive). For `COc1ccc(NC(=O)Nc2ccc3c(c2)C(=O)N([C@H](C)CO)C[C@H](C)[C@H](CN(C)S(=O)(=O)c2ccc(Cl)cc2)OCCCC[C@H](C)O3)cc1`, the inhibition was 115% (active). With `CC=Cc1ccc2n(c1=O)C[C@@H]1[C@@H](CO)[C@H](C(=O)N(C)C)[C@H]2N1CCc1ccccc1` (mixture of isomers) the inhibition was 37% (inactive). In the case of `O=C(C[C@H]1C[C@@H]2c3cc(NC(=O)c4ccc5c(c4)OCO5)ccc3O[C@@H]2[C@@H](CO)O1)NCc1cccnc1`, the inhibition is reported as -76.9% (inactive). For `CO[C@H]1CC[C@H]2CCOc3c(C#N)cccc3C(=O)N(C)CC3(CCCCC3)CC(=O)N(C)C[C@@H]1O2`, the inhibition was 13.3% (inactive). For `C[C@@H]1CN([C@H](C)CO)C(=O)Cc2cc(NC(=O)Nc3ccccc3)ccc2O[C@@H]1CN(C)Cc1ccc(C(F)(F)F)cc1`, the inhibition was 86.5% (inactive). In the case of `N#Cc1cccc(-c2ccc([C@H]3[C@@H](CO)N4CCCCN(C(=O)Nc5ccccc5)C[C@H]34)cc2)c1`, the inhibition is reported as 75.3% (inactive). For `C[C@H](CO)N1C[C@H](C)[C@H](CN(C)S(=O)(=O)c2ccc(F)cc2)Oc2ncc(-c3ccc(F)cc3)cc2C1=O`, the inhibition was 22.6% (inactive). In the case of `CCC(=O)N(C)C[C@@H]1Oc2ncc(C#Cc3ccccc3)cc2C(=O)N([C@@H](C)CO)C[C@H]1C`, the inhibition is reported as 87.1% (inactive). In the case of `C[C@@H]1CN([C@H](C)CO)C(=O)c2cccc(NC(=O)c3cnccn3)c2O[C@@H]1CN(C)Cc1ccc(C(=O)Nc2ccccc2N)cc1`, the inhibition is reported as 109% (active). In the case of `COc1ccc(NC(=O)N(C)C[C@H]2Oc3cc(-c4ccncc4)ccc3S(=O)(=O)N([C@H](C)CO)C[C@H]2C)cc1`, the inhibition is reported as 70.2% (inactive). In the case of `O=C(C[C@@H]1CC[C@@H](NS(=O)(=O)c2ccccc2)[C@H](CO)O1)NCc1ccc(Cl)c(Cl)c1`, the inhibition is reported as -48.5% (inactive). With `CC(=O)N1[C@@H](CO)[C@H](c2ccccc2)[C@@H]1CN(C)C(=O)CN1CCOCC1` the inhibition was 50.9% (inactive). With `C[C@@H]1CN([C@@H](C)CO)C(=O)CCCn2nncc2CO[C@@H]1CN(C)Cc1ccccc1` the inhibition was -1.5% (inactive). With `COCC(=O)Nc1ccc2c(c1)OC[C@H](C)N(C(=O)c1ccccn1)C[C@@H](C)[C@H](OC)CN(C)C2=O` the inhibition was 26.6% (inactive). For `COC(=O)[C@@H]1[C@@H](CO)[C@@H]2Cn3c(ccc(-c4ccccc4)c3=O)[C@@H]2N1C(=O)C1CC1`, the inhibition was 59.9% (inactive). With `O=C(C[C@H]1C=C[C@H](NC(=O)NC2CCCCC2)[C@H](CO)O1)NCc1ccccc1` the inhibition was -29.6% (inactive). In the case of `C[C@H](CO)N1C[C@H](C)[C@H](CN(C)S(=O)(=O)c2ccc(F)cc2)OCCCC[C@H](C)Oc2ccc(NS(=O)(=O)c3ccc(Cl)cc3)cc2C1=O`, the inhibition is reported as 97.6% (active). With `O=S(=O)(Cc1ccccc1)NCC[C@@H]1CC[C@@H](NS(=O)(=O)c2ccccc2)[C@@H](CO)O1` the inhibition was -0.486% (inactive). With `C[C@@H]1CN([C@H](C)CO)C(=O)c2cc(NS(C)(=O)=O)ccc2O[C@@H](C)CCCCO[C@H]1CN(C)S(=O)(=O)c1cn(C)cn1` the inhibition was 104% (active). For `CNC[C@@H]1Oc2cc(C#CC3CCCC3)ccc2S(=O)(=O)N([C@@H](C)CO)C[C@@H]1C`, the inhibition was 61% (inactive). For `C[C@H]1CN([C@@H](C)CO)C(=O)Cc2cc(NS(=O)(=O)c3ccccc3)ccc2O[C@H]1CN(C)Cc1ccc(C(=O)Nc2ccccc2N)cc1`, the inhibition was 48% (inactive). For `CN(C)CC#Cc1ccc([C@H]2[C@@H](CO)N(C(=O)C3CCC3)[C@H]2C#N)cc1`, the inhibition was 69.2% (inactive). With `C[C@H]1CN([C@@H](C)CO)S(=O)(=O)c2ccc(C#CC3CCCC3)cc2O[C@H]1CN(C)C(=O)Cc1ccncc1` the inhibition was 118% (active). With `CO[C@@H]1CC[C@@H]2CCOc3c(C#N)cccc3C(=O)N(C)C[C@@H](OC)[C@@H](C)C(=O)N(C)C[C@H]1O2` the inhibition was 11.7% (inactive). For `COc1ccc(S(=O)(=O)N(C)C[C@H]2OCCCC[C@H](C)Oc3ccc(NS(=O)(=O)c4ccc(F)cc4)cc3C(=O)N([C@@H](C)CO)C[C@@H]2C)cc1`, the inhibition was 108% (active). With `Cc1noc(C)c1NC(=O)Nc1ccc2c(c1)C(=O)N([C@H](C)CO)C[C@@H](C)[C@@H](CN(C)S(=O)(=O)c1ccc(Cl)cc1)OCCCC[C@H](C)O2` the inhibition was 55.2% (inactive). In the case of `CCCNC(=O)[C@H]1[C@H](CO)[C@H]2Cn3c(ccc(C4=CCCC4)c3=O)[C@H]2N1C(=O)CC1CC1`, the inhibition is reported as -12.5% (inactive). In the case of `CN(C)C(=O)c1ccc(-c2ccc([C@H]3[C@@H](CO)N4CCCCN(CC5CC5)C[C@H]34)cc2)cc1`, the inhibition is reported as 108% (active). For `CN1c2ccc(-c3ccc(F)cc3)cc2[C@@H]2[C@@H](CCN2C(=O)c2cccnc2)[C@H]1CO`, the inhibition was 84% (inactive). In the case of `CCCC#Cc1cnc2c(c1)C(=O)N([C@H](C)CO)C[C@@H](C)[C@@H](CN(C)C(=O)Nc1ccccc1F)O2`, the inhibition is reported as 11.2% (inactive). For `C[C@@H]1CCCCO[C@@H](CN(C)CC2CC2)[C@H](C)CN([C@H](C)CO)C(=O)c2cc(NC(=O)C3CCCCC3)ccc2O1`, the inhibition was 102% (active). For `COc1ccc(NC(=O)N[C@H]2C=C[C@H](CC(=O)NCc3ccccn3)O[C@H]2CO)cc1`, the inhibition was -16.1% (inactive). In the case of `C[C@H](CO)N1C[C@H](C)[C@H](CN(C)C(=O)C2CCCCC2)Oc2ncc(C#Cc3cccc(F)c3)cc2C1=O`, the inhibition is reported as 120% (active). For `CN1[C@@H]2c3ccc(C4=CCCCC4)c(=O)n3C[C@H]1[C@H](CO)[C@H]2C(=O)NCc1ccc(F)cc1`, the inhibition was 66.5% (inactive). With `C/C=C/c1ccc([C@H]2[C@@H](CO)N[C@@H]2CN(CC)C(=O)CN2CCOCC2)cc1` the inhibition was -25.4% (inactive).
